High-throughput results as filed in PubChem BioAssay.
Shiga toxin inh = inhibitors of Shiga toxin in Vero cells; hit rate 9.2% among 290,000; Vero cells, Shiga toxin protein synthesis inhibition reporter; inhibition, % at 38.7 µM; in the data active = inhibition mostly above about 28%, no sharp cut-off; inactive = mostly below about 43%
Pf growth 96h = P. falciparum growth inhibition at 96 hours | P. falciparum luciferase reporter growth, 96 h | Potency, µM (series often up to 28.7 µM), usual class: inhibitors | hit rate 6.9% among 320,000
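Delayed-death screen, second-generation endpoint: infected erythrocytes, 2% hematocrit, 0.05% parasitemia final; 96 hours at 37 C, 5% CO2; luciferase detection reagent; luminescence decrease equals reduced growth.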
NS1 inh = inhibitors of influenza NS1 protein function; Potency, µM (titrated, usually from 46.1 µM); hit rate 0.4% among 270,000; AID 2326; calls by dose curve; note: actives are rising curves; nearly all actives have a fitted effect of over 50% in size
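A cell-based growth assay was used: compounds that relieve NS1-induced slow growth of budding yeast raise OD600. Assay medium was yeast nitrogen base with ammonium sulphate and -URA supplement, pH 6.0, with 2% galactose.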
Pf growth 48h = P. falciparum growth inhibition at 48 hours (one generation) | P. falciparum luciferase growth in erythrocytes, 48 h | Potency, µM (doses to about 28.7 µM), hits mostly inhibitors | hit rate 5.9% among 310,000
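Compounds are pin-transferred into medium, infected erythrocytes (2% hematocrit, 0.1% parasitemia final) are added, and plates sit one parasite generation at 37 C in 5% CO2. Detection reagent is then added and luminescence measured.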
Sm TGR inh = S. mansoni TGR enzyme inhibition | AID 485364 | hit rate 3% among 360,000 | Potency, µM (highest dose often 114 µM), actives largely listed as inhibitors | purified TGR, DTNB reduction, TNB absorbance 405 nm; note: nearly all actives have a fitted effect of over 60% in size
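Kinetic colorimetric format: TGR-catalysed, NADPH-driven DTNB reduction monitored via TNB absorbance. Enzyme dispensed at 20 nM; compound exposure 15 min at room temperature before reaction start.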
Cycloheximide cs = counter-screen for Shiga toxin inhibitors: cycloheximide protein synthesis inhibition; cell reporter, cycloheximide protein synthesis inhibition counterscreen; max response, %; hit rate 12% among 300,000; in the data active = max response mostly above about 13%, no sharp cut-off; inactive = mostly below about 14%; note: read at 38.3 µM for the half of the compounds with a filed dose
Each line names hits and unclear results; the compound was inactive in the other large screens. An excerpt weighted towards active compounds, which were near 21% of everything screened. Unless noted, calls come from the whole dose curve; as a rule, active = well fitted curve in the direction sought with a large enough effect; inconclusive = small, poorly fitted or top-dose-only effect, or another doubt; inactive = no such curve, though single readings can be large; an effect the other way counts as inactive or inconclusive.

COc1cc(NC(=O)C/C(C)=N/NC(=O)Cc2ccc(Cl)cc2)c(OC)cc1Cl	none
Cc1cccc(NC(=O)CCn2ccnc2C)c1	Shiga toxin inh 50, Cycloheximide cs 21
CCN(CC)CCNc1ncnc2c1sc1nc(N3CCOCC3)c3c(c12)CCCC3	Pf growth 96h inconclusive, Pf growth 48h 9.28µM
CC(NC(=O)COC(=O)/C=C/c1ccco1)c1ccccc1 (stereo not drawn)	Sm TGR inh 28µM (no result: NS1 inh)
Cc1ccc(NC(=O)C2C3CCCCC32)cc1[N+](=O)[O-] (stereo not drawn)	Shiga toxin inh 58, Pf growth 96h inconclusive, Cycloheximide cs 48
CCOC(=O)CN1C(=O)N(CC(=O)OCC)C(c2ccccc2)(c2ccccc2)C1=O	Pf growth 96h inconclusive
Cc1sc(NC(=S)NC(=O)c2ccco2)c(C(N)=O)c1C	Shiga toxin inh 93, Pf growth 96h inconclusive, Cycloheximide cs 26 (no result: NS1 inh)
CCc1ccc2c(CN3CCN(S(=O)(=O)c4ccc5c(c4)OCCO5)CC3)cc(=O)oc2c1	Pf growth 96h inconclusive, Pf growth 48h 9.28µM
COCCn1nnnc1C(c1cc2cc(C)ccc2[nH]c1=O)N1CCN(C2CCCCC2)CC1 (stereo not drawn)	none (no result: Pf growth 96h)
CCC(=O)Nc1ccc(C(=O)CSc2nnc(-c3ccc(NS(C)(=O)=O)cc3)n2C)cc1OC	Pf growth 96h 0.47µM
COc1cccc(-c2nc(SCc3cc(=O)c4cc(Cl)ccc4[nH]3)n[nH]2)c1	none (no result: Shiga toxin inh, Pf growth 96h, NS1 inh, Pf growth 48h, Cycloheximide cs)
N=c1c2c(-c3ccccc3)c(-c3ccccc3)n(Cc3ccco3)c2ncn1CCCN1CCOCC1	Pf growth 48h inconclusive (no result: NS1 inh)
Cc1ccc(NC(=O)C2CC3CCC2C3)c(Br)c1 (stereo not drawn)	Shiga toxin inh 83, Cycloheximide cs 33
O=C(c1cccc(Cl)c1)N1CCN(c2ccccn2)CC1	Pf growth 96h inconclusive
Cc1ccc2c(c1)c1c(n2CC(O)Cn2ccnc2C)C(=O)CCC1 (stereo not drawn)	Pf growth 48h inconclusive
CCOC(=O)N1CCN(Cc2nc3cc(NC(=O)c4ccco4)ccc3n2C)CC1	Pf growth 48h inconclusive, Sm TGR inh 50µM
COc1ccccc1NC(=O)C/C(C)=N/NC(=O)c1ccccn1	Shiga toxin inh 63, Cycloheximide cs 33
CCOc1cc(-c2ccc(OC(=O)c3ccc(C)cc3)c(OC)c2)cc(=O)c2c(C)oc(C)c12	none (no result: Shiga toxin inh, Pf growth 96h, NS1 inh, Pf growth 48h, Cycloheximide cs)
CSc1ccc(CCNC(=O)CN2C(=O)c3cccnc3Oc3ccc(C)cc32)cc1	none
Cc1ccc2c(c1)c(=O)c(C(=O)c1ccncc1)cn2CC(=O)Nc1c(C)cccc1C	none (no result: Shiga toxin inh, Pf growth 96h, NS1 inh, Pf growth 48h, Cycloheximide cs)
C#CCN1C(=O)C(O)(c2c(C)[nH]c3ccccc23)c2ccccc21 (stereo not drawn)	none
Cc1ccc(N(C(=O)Cc2cccs2)C(C(=O)NC2CCCC2)c2ccncc2)cc1 (stereo not drawn)	Pf growth 96h 0.93µM, Pf growth 48h inconclusive
CCOC(=O)C1C(=O)C=C(c2ccc(Br)cc2)CC1c1ccco1 (stereo not drawn)	none
Cc1cccc(C(=O)NCC(=O)N2CCC2)c1	none (no result: Shiga toxin inh, NS1 inh, Cycloheximide cs)
CCCN(C(=O)C1CSC2(C)CCC(=O)N12)c1c(N)n(Cc2ccccc2)c(=O)[nH]c1=O (stereo not drawn)	none (no result: Shiga toxin inh, NS1 inh, Cycloheximide cs)
COc1ccccc1N1CCN(Cc2ccc(Br)cc2)CC1	Sm TGR inh 35µM (no result: Shiga toxin inh)
COc1ccc2nc(NC(=O)c3ccc(-n4nc(C)cc4C)cc3)sc2c1	Pf growth 48h inconclusive
CC(C)Sc1nnc(Nc2ccccc2)s1	Shiga toxin inh 143, Pf growth 96h inconclusive, Cycloheximide cs 37
O=C(CCCc1ccccc1)N1CCc2ccccc21	Shiga toxin inh 109, Pf growth 96h inconclusive, Cycloheximide cs 49 (no result: Pf growth 48h)
O=C1CCC(=O)N1CC(=O)N1CCCc2ccccc21	none
O=C(O)c1ccccc1C(=O)N1CCN(c2ccccc2)CC1	Pf growth 96h inconclusive, Sm TGR inh 35.5µM
COc1cc(/C=N/NC(=O)c2ccccc2)ccc1O	Shiga toxin inh 60, Cycloheximide cs 26
Cc1cccc(CNS(=O)(=O)c2csc(C(N)=O)c2)c1	none
Cc1ccccc1NC(=O)C(C)SCc1ccccc1 (stereo not drawn)	none
CCC1(C)NC(=O)N(CC(=O)c2cc(C)n(C3CC3)c2C)C1=O (stereo not drawn)	none (no result: Shiga toxin inh, NS1 inh, Cycloheximide cs)
Cc1ccc2c(c1)c1c(n2CC(O)Cn2c(C)nc3ccccc32)C(=O)CCC1 (stereo not drawn)	Pf growth 48h 15µM
CN(C)c1ccc(NC(=O)c2cccc(C(=O)Nc3ccc(N(C)C)cc3)n2)cc1	Shiga toxin inh active, Pf growth 96h 8.3µM, Pf growth 48h inconclusive, Cycloheximide cs 49
Cc1cccc(N(CC(=O)Nc2ccccc2F)S(C)(=O)=O)c1	Pf growth 96h 5.2µM (no result: Pf growth 48h)
O=C1NC(=O)N(Cc2ccccc2)C(=O)/C1=C/c1cnn(-c2ccccc2)c1	Shiga toxin inh 51, Sm TGR inh inconclusive, Cycloheximide cs 30 (no result: NS1 inh)
CN(C(=O)c1cccc(NC(=O)Cc2ccccc2)c1)c1ccccc1	none
COc1ccc(C(=O)CC2(O)C(=O)N(CCc3ccccc3)c3ccc(Br)cc32)cc1OC (stereo not drawn)	none (no result: Shiga toxin inh, Pf growth 96h, NS1 inh, Pf growth 48h, Cycloheximide cs)
O=C(NCCn1ccc2ccccc21)c1ccc2c(c1)OCO2	Shiga toxin inh 64, Cycloheximide cs 40
O=C(NC1CC1)C1=C[C@@H](c2csc3ccccc23)C[C@@H](OCc2ccc(CO)cc2)O1	Pf growth 96h 13µM, Pf growth 48h inconclusive
